The record followed here is PubChem BioAssay (Tox21).

Each structure is given as a SMILES string. Records with an inconclusive call do not appear. Values without a mark were called inactive. Calls of active or inactive are those of the source. The call rests on the fitted dose curve; in most records, active means well fitted cell-killing curve with a large enough effect in the repeat runs; inconclusive means weak or mixed curves, or effect the other way; inactive means no such curve, though single readings can be large or run the other way.
On the % scale 0 is the no-effect control and ±100 the full control effect; potency means the concentration at half of the fitted maximal effect.

The nature of the assay: qHTS assay to identify small molecule agonists of the estrogen receptor alpha (ER-alpha) signaling pathway in the presence of an antagonist - cell viability counter screen (AID 1259386). Further: nearly all actives have a fitted effect of over 30% in size. The note with it: VM7Luc4E2 viability, CellTiter-Fluor fluorescence, 22 h; series mostly up to 92.4 µM; activity change, negative = cytotoxicity: at the top concentration. The method in brief: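 Compounds tested at 15 concentrations for 22 h at 37C alongside 10.0nM (final) ICI-182,780 antagonist, in VM7Luc4E2 cells grown in phenol red-free, charcoal-stripped medium. Viability read by CellTiter-Fluor fluorescence after 1 h reagent incubation.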
A general note: In qHTS, concentration-response curves come from the screen itself.
Turning to `CNC(=O)Oc1ccc(N(C)C)c(C)c1`, the “activity change, negative = cytotoxicity” value is 0.915%. Same read-out and setting: for `CCC1(c2ccccc2)C(=O)NC(=O)NC1=O` the value was 4.18%; for `COC(=O)c1ccccc1S(=O)(=O)NC(=O)Nc1nc(C)cc(C)n1`, 0.758%; for `COc1cc(OC)nc(NC(=O)NS(=O)(=O)c2ncccc2C(=O)N(C)C)n1`, 3.99%. Same read-out and setting: for `ClCC(Cl)Cl` the value was 0.366%; for `CCOP(=S)(OCC)SCSP(=S)(OCC)OCC`, 0.642%; for `CCS(=O)(=O)CCSP(=O)(OC)OC`, -5.11%. On the same count and under the same terms, the value for `O=C1CN2CCOC2(c2ccccc2Cl)c2cc(Cl)ccc2N1` (stereo not given) was 1.03% [at 42.5 µM]; that for `CCOP(=O)(N=C1SCCS1)OCC` was -0.528%.

Regarding `N#CC(CCc1ccc(Cl)cc1)(Cn1cncn1)c1ccccc1` (stereo not given), the Potency was 61.1 µM (active).

Turning to `COc1cccc2c1cc([N+](=O)[O-])c1c(C(=O)O)cc3c(c12)OCO3`, the Potency was 61.1 µM (active). `CC(=O)CC(c1ccc(Cl)cc1)c1c(O)c2ccccc2oc1=O` (stereo not given): the “activity change, negative = cytotoxicity” value is 0.295%. Still for that read-out and setting: for `ClC(Cl)C(Cl)Cl` the value was 3.72%. For the compound `COc1cc(OC)nc(Sc2cccc(Cl)c2C(=O)O)n1`, the “activity change, negative = cytotoxicity” value is 2.73%. Same read-out and setting: the value for `COc1cc(OC)nc(NC(=O)NS(=O)(=O)c2ncccc2OCC(F)(F)F)n1` was -0.126%. On to `C=CCC1=C(C)[C@@H](OC(=O)[C@@H]2[C@@H](C=C(C)C)C2(C)C)CC1=O`, for which the Potency is 48.6 µM (active).

Take `N#CCNCC#N`: the “activity change, negative = cytotoxicity” value was 1.55%.

Take `CCC(Cl)[N+](=O)[O-]` (stereo not given): the “activity change, negative = cytotoxicity” value was 0.128%. On the same count and under the same terms, for `O=[N+]([O-])c1cc(Cl)c(Cl)c(Cl)c1` the value was -0.042%; for `Nc1cc2c3c(c1)C(c1ccccc1)=N[C@@H](NC(=O)c1cccnc1)C(=O)N3CC2`, -7.75%; for `CC(C)NCC(O)c1ccc(N)c(C#N)c1` (stereo not given), -3.55% [at 42.5 µM]. Regarding `C(CCOCC1CO1)COCC1CO1` (stereo not given), the “activity change, negative = cytotoxicity” value was 2.52%. For the compound `Cc1ncsc1CCCl`, the “activity change, negative = cytotoxicity” value is 3.96% [at 42.5 µM].

Take `CNC(=O)Oc1cccc(C(C)C)c1`: the “activity change, negative = cytotoxicity” value is 0.929%. On the same count and under the same terms, the value for `N#Cc1ccncc1` was 2.81%; that for `CCC(C)n1c(=O)[nH]c(C)c(Br)c1=O` (stereo not given) was 1.75%. On the same count and under the same terms, for `Fc1ccc(C2(Cn3cncn3)OC2c2ccccc2Cl)cc1` (stereo not given) the value was -2.56%; for `O=C(Oc1ccc(Br)cc1)N1CCN2CCC1CC2`, -0.834%; for `CCOP(=S)(OCC)Oc1nc(Cl)n(C(C)C)n1`, -2.6%. On to `CC(=O)CCc1ccc2c(c1)OCO2`, for which the “activity change, negative = cytotoxicity” value was 1.62%.
